This is a sample that favours compounds with a hit; in the whole collection about 2.1% have one here.
aSyn rescue: inhibitors of alpha-synuclein toxicity in yeast. AID 652106. Potency, µM (series often up to 46.1 µM), inactives show at the top dose growth rescue (activation), actives largely listed as activators. Yeast expressing alpha-synuclein, growth rescue, BacTiter-Glo, 24 h. hit rate 0.14% among 370,000; also: % of control where 0% means no effect; nearly all actives have a fitted effect of over 65% in size
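Rescue of yeast growth: cells expressing toxic alpha-synuclein, induced in galactose at OD600 0.02, incubated with compound 24 h at 30 C. ATP luminescence quantified growth; inhibitors of toxicity appear as activators.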
Abeta rescue: compounds reversing amyloid beta toxicity in yeast | yeast expressing A-beta42, growth rescue, OD600, 48 h; response scale: 0% DMSO, 100% iron-clioquinol control | Potency, µM (top dose mostly 46.1 µM), usual class: activators | hit rate 0.063% among 410,000; also: nearly all actives have a fitted effect of over 55% in size
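Yeast A-beta toxicity model in growth medium with pinned compounds, 48 h at 30 C; growth read as absorbance at 600 nm. Normalized to FeCl3/clioquinol equimolar mix (positive) and DMSO (negative).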
TDP43 rescue: TDP-43 toxicity inhibition in yeast. Potency, µM (highest dose often 46.1 µM), for inactives: top-dose growth rescue (activation), actives largely listed as activators. hit rate 1.8% among 410,000. TDP-43 expressing yeast growth rescue, BacTiter-Glo, 24 h; also: % of control where 0% means no effect; nearly all actives have a fitted effect of over 50% in size
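Galactose-induced TDP-43 yeast, OD600=0.02, compound pinned; 24 hr, 30 deg C; BacTiter-Glo luminescence for growth. Inhibitors of TDP-43 toxicity read as activators.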
FUS yeast rescue: suppressors of FUS proteinopathy in yeast. hit rate 0.24% among 390,000. Potency, µM (top dose mostly 76.6 µM), most hits filed as activators. AID 1347120. S. cerevisiae FUS-expressing, growth rescue, OD600, 24 h;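 also: plate controls were DMSO vehicle for no effect and reference control for full effect; nearly all actives have a fitted effect of over 55% in size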
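Compound concentration series was pinned onto galactose-induced FUS-expressing yeast seeded at OD 0.005. Plates sat 24hr at 30C; absorbance at 600 nm gave growth. DMSO served as background control.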
The depositor's hits bear a star; i = inactive; ? = inconclusive; . = no result shown; ! = not confirmed by another sample. Calls follow the shape of the dose curve; as a rule, active = well fitted curve in the direction sought with a large enough effect; inconclusive = small, poorly fitted or top-dose-only effect, or another doubt; inactive = no such curve, though single readings can be large; an effect the other way counts as inactive or inconclusive. Potency is read from the fitted curve at half-maximal effect.

SMILES | aSyn rescue | Abeta rescue | TDP43 rescue | FUS yeast rescue
O=C(Nc1ccc(Nc2ccccc2)cc1)C(Cl)(Cl)Cl | 1% | i | 35µM* | .
CCCC(=O)Nc1nc2c(s1)CC(C(C)(C)C)CC2 (stereo unspecified) | . | i | 7% | ?
COC(=O)C[C@@H]1CC[C@H]2[C@@H](COc3ccc(NC(=O)c4ccc(Cl)cc4)cc3C(=O)N2C)O1 | . | . | . | i
Clc1cccc(-c2noc3ncnc(NC4CCCCC4)c23)c1 | . | i | -2% | i
Cc1nc(Nc2ccccc2)sc1-c1ccccc1 | -7% | i | 20µM* | .
CCCn1c(NC(=O)c2cccc(S(=O)(=O)N3CCCC3)c2)nc2ccccc21 | 1% | i | 22µM* | ?
COc1ccc(NC(=O)CCS(=O)(=O)c2nc(-c3ccc4c(c3)OCO4)cc(C(F)(F)F)n2)cc1 | . | i | ? | i
C=CCc1c(C)nc2nc(SCC(=O)Nc3ccc(C)c(C)c3)nn2c1C | . | i | 29% | i
Cc1ccc2c(c1)c1c(n2CC2COC(C)(C)O2)C(=O)CCC1 (stereo unspecified) | 0% | i | 13µM* | i
CC1(C)C=C2C(N(CC3CC3)C(=N)N2C(=O)OCc2ccccc2)n2c(=O)n(-c3ccccc3)c(=O)n21 (stereo unspecified) | . | . | . | i
Cc1cc(Br)cn2c(Cc3ccsc3)c(-c3ccco3)nc12 | -76% | i | ? | i
O=C(O)c1cccc2c1C(=O)c1ccc(-c3ccc(F)cc3OCc3ccccc3)cc1S2(=O)=O | 2% | i | 21% | i
CN1CCN(c2ccc3c(c2)Oc2ccccc2CN(Cc2cn(Cc4ccc(F)cc4)nn2)S3(=O)=O)CC1 | . | . | . | i
CN(C(=O)CCn1nnc(-c2cccs2)n1)C1CCCCC1 | . | . | . | i
CCCc1cc(N2CCN(c3ccccc3)CC2)n2cnnc2n1 | . | i | 20µM* | i
O=[N+]([O-])c1cc(Br)c(Nc2ccccc2)c([N+](=O)[O-])c1 | 6% | i | 3.5µM* | i
Fc1cccc(Cc2c(-c3ccccc3)nc3c4ccccc4ccn23)c1 | -5% | i | 14µM* | i
C(=N\Nc1nncc2ccccc12)/c1ccccc1 | 6% | i | 22µM* | i
C#CCNC(=O)C[C@@H]1C(=O)N2CCCC3=C2[C@@]1(C(=O)OCC)CCC3 | . | . | . | i
Cc1ccc(C)c(NC(=O)C(Cc2ccccc2)N2Cc3ccccc3C2=O)c1 (stereo unspecified) | . | i | -9% | i
O=c1[nH]c(-c2ccco2)nc2sc3c(c12)CCCC3 | -7% | i | 18µM* | .
COc1cccc(CNC(=O)CN2N=C(c3ccc(C)cc3)CCC2=O)c1 | . | i | 14% | i
CCOc1ccccc1NC(=O)NNC(=O)c1ccc2ccccc2c1 | 2% | i | 17% | i
COc1cccc(CNc2nc3cc(-c4ccccc4C)sc3c(=O)n2C)c1 | ? | i | 18µM* | ?
O=[N+]([O-])c1cccc(S(=O)(=O)N2CCN(c3nc(-c4ccccc4)nc4ccccc34)CC2)c1 | 1% | . | . | .
SMILES | aSyn rescue | Abeta rescue | TDP43 rescue | FUS yeast rescue
Cc1cc(Oc2ccc(Cl)cc2Cl)nc(C#N)n1 | 3% | . | . | .
CN(C(=O)c1oc(=O)c2ccccc2c1-c1ccccc1)c1cccc(Cl)c1 | . | i | 25µM* | i
COc1cccc(C2=CC(=O)C[C@H](c3ccc(F)cc3)C2)c1 | 1% | i | ? | i
CC(=O)c1ccc(NC(=O)c2ccc(-c3ccc(Cl)cc3)o2)cc1 | . | i | 11µM* | i
CCC(C)NC(=O)CSc1nnc(-c2cc(OC)c(OC)c(OC)c2)o1 (stereo unspecified) | . | . | . | i
Cc1nc2ccc(NC(=O)COc3cccc(F)c3)cc2s1 | -51% | i | 20µM* | i
CC(C)c1ccc(CC(=O)N2CCC2(C)C(=O)Nc2cnc3ccccc3c2)cc1 (stereo unspecified) | 6% | i | ? | i
Cc1ccc(C2CCN(C(=O)Nc3ccccc3)C2)cc1 (stereo unspecified) | 7% | i | 10µM* | i
CN(C)c1ccc(/C=C/c2nc3ccccc3o2)cc1 | 9% | . | . | .
CC(C)(C)c1ccc(NC(=S)NCc2cccs2)cc1 | -9% | i | 13µM* | i
O=C(Nc1nnc(-c2ccco2)s1)C1CCCCC1 | -4% | i | -15% | i
CCc1nc2ccc(C(=O)N3CCN(c4ccccc4F)CC3)cc2nc1CC | 1% | i | 20µM*! | ?
CC(=O)NC(Cc1ccccc1)P(=O)(O)O (stereo unspecified) | . | . | . | i
CC(C)(C)c1ccc(C(=O)N2CCC2(C)C(=O)Nc2cccc3ncccc23)cc1 (stereo unspecified) | 11% | i | 25µM* | i
Nc1cc(=O)nc(SCC(=O)N(C2CCCCC2)C2CCCCC2)n1-c1ccccc1 | -4% | i | -14% | 28µM*
CCC(C)N(C(=O)CN1C(=O)C2CCCCN2C(=O)c2ccccc21)C(C)CC (stereo unspecified) | . | . | . | i
Cc1ccccc1S(=O)(=O)N1[C@@H](c2ccccc2)C(C(=O)O)=CC[C@H]1c1ccc(Cl)cc1 | 1% | i | ? | i
Cc1cc(N2CCOCC2)n2ncc(-c3ccccc3Cl)c2n1 | 11% | i | 13µM* | i
Cc1ccccc1Cn1cc(CN2[C@@H](CC(C)C)COc3cccc(F)c3S2(=O)=O)nn1 | . | . | . | i
Cc1ccc(CNc2ncnc3c2nc2n3CCCC2)cc1 | . | i | 2% | i
COc1ccccc1CNC(=O)CSCc1cnn(-c2ccccc2)c1-n1cccc1 | 14% | i | 18µM* | i
Cc1ccc(S(=O)(=O)NC2c3cccc4cccc(c34)C2Sc2ncccn2)cc1 (stereo unspecified) | 2% | i | 16µM* | .
COc1cc(Br)c(CC(=O)NO)cc1OC | 2% | . | . | .
FCCCOc1ccc(-c2ccnc3ncnn23)cc1 | 4% | i | 22µM* | i
CC(O)(c1cccc(F)c1)c1nc(-c2cccc(C(=O)O)c2)cs1 (stereo unspecified) | 7% | i | 35µM* | i
CC1(Cc2cccc(C#N)c2)C(=O)Nc2c(Cl)cccc21 (stereo unspecified) | 18µM* | i | ? | i
COc1cc2ccccc2cc1C(=O)N1CCN(c2nc3c(F)cccc3s2)CC1 | . | i | 11µM* | i
CN(Cc1ccccc1)C(=S)NC(=O)c1cccs1 | 5% | 13µM* | ? | i
N/C(=N\OC(=O)c1ccc(Cl)c(Cl)c1)c1cccc(CSc2ccccn2)c1 | -49% | i | 11µM* | i

Source: PubChem BioAssay (National Center for Advancing Translational Sciences (NCATS))
